D2 ag-1 = Beta-Arrestin HTS for Positive Allosteric Modulators of the Human D2 Dopamine Receptor: Agonists. DiscoveRx PathHunter D2 beta-arrestin, luminescence, 90 min; 100% = 57 uM dopamine signal. D(2) dopamine receptor (Homo sapiens), P14416. activation, % (test concentration not listed). hit rate 0.084% among 360,000; in the data active = activation above about 40%
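DiscoveRx PathHunter D2 beta-arrestin cells (2,100/well) attached overnight, then compound-stimulated 90 min at 37 C in HBSS/10 mM HEPES/0.1% Tween-20 buffer; beta-galactosidase complementation read by luminescence after 1 h at ambient temperature. Dopamine 57 uM final (EC100) as control.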
D2 ag-2 = HTS Assay for Allosteric Agonists of the Human D2 Dopamine Receptor: Primary Screen for Agonists | D(2) dopamine receptor (Homo sapiens), P14416 | HEK293 T-REx D2 cells, calcium flux agonist mode | activation, % at 2 µM | hit rate 0.53% among 340,000 | AID 485358, 2010;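 active = activation over 3 SD above normal in the single-dose calcium agonist read, cut at about 30% in these data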; note: 0% is about no effect
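Tetracycline-induced HEK293 Trex cells with D2 receptor force-coupled to calcium signaling, plated overnight at 30 C and loaded with no-wash calcium dye. Calcium flux read kinetically for 180 s after compound addition; responses flag agonists.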
D2 PAM-1 = HTS Assay for Positive Allosteric Modulators of the Human D2 Dopamine Receptor: Primary Screen for Potentiators; D(2) dopamine receptor (Homo sapiens), P14416; HEK293 T-REx D2, calcium flux, EC20 dopamine potentiation; potentiation, % at 10 µM; hit rate 0.34% among 340,000; AID 485347, 2010;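 active = potentiation over 3 SD above the plate norm, cut at about 30% in these data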; note: 0% is about no effect
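Primary screen. Calcium kinetics in induced HEK293 T-REx D2 cells: compound pre-addition 180 s, EC20 dopamine, 180 s more.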
D2 antagonist = HTS Assay for Allosteric Antagonists of the Human D2 Dopamine Receptor: Primary Screen for Antagonists. D(2) dopamine receptor (Homo sapiens), P14416. inhibition, % at 10 µM. hit rate 2% among 340,000. HEK293 TREx D2 cells, calcium flux, dopamine EC80; in the data active = inhibition above about 30%; inactive = below that, where a call was filed; note: 0% is about no effect
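HEK293 T-REx D2 cells, tet-induced, calcium dye no-wash. Cpd pintool add, 180 s kinetic, then EC80 DA, 180 s kinetic. Ca flux read.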
D2 PAM-2 = Beta-Arrestin HTS for Positive Allosteric Modulators of the Human D2 Dopamine Receptor: Potentiators. potentiation, % (concentration not given with the values). hit rate 0.23% among 360,000. DiscoveRx D2 beta-arrestin cells, luminescence, 90 min; 100% = 57 uM dopamine signal. D(2) dopamine receptor (Homo sapiens), P14416; in the data active = potentiation above about 50%
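D2 cells co-treated with compound plus 50 nM dopamine (EC20) for 90 min at 37 deg C to detect potentiation. Beta-arrestin recruitment was read as enzyme-fragment luminescence after 1 h at ambient temperature. Full response was set by 57 uM dopamine.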
Anesthetic bind = qHTS Assay for Identification of Novel General Anesthetics; Ferritin light chain (Equus caballus), P02791; apoferritin/1-aminoanthracene competitive binding, fluorescence; Potency, µM (titrated, usually from 77.5 µM), for inactives: at the highest dose activity change, negative = displacement, hits mostly inhibitors; hit rate 0.074% among 350,000; note: potency is the fitted concentration of half-maximal effect; % is set by controls: 0 for no effect and ±100 for the full control effect; nearly all actives have a fitted effect of over 20% in size
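Read-out: endpoint 1-AMA fluorescence, excitation 380 nm and emission 535 nm, after compounds sit 10 min at room temperature with 10 uM horse-spleen apoferritin in 50% saturated 1-AMA/PBS. Values come from four-parameter Hill fits.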
D3 arrestin ag = qHTS of D3 Dopamine Receptor Agonist: D3 Dopamine Receptor B-arrestin Agonist Confirmatory Assay; shares compounds with D2 ag-2; DiscoveRx D3 beta-arrestin cells, luminescence, 90 min; Potency, µM (titrated, usually from 76.9 µM), inactives show at the top dose activation, usual class: activators; hit rate 4% among 2,300; AID 720506, 2013;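 note: potency is the fitted concentration of half-maximal effect; 100% = dopamine control response; nearly all actives have a fitted effect of over 70% in size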
Target sequence (P35462 whole entry, looked up): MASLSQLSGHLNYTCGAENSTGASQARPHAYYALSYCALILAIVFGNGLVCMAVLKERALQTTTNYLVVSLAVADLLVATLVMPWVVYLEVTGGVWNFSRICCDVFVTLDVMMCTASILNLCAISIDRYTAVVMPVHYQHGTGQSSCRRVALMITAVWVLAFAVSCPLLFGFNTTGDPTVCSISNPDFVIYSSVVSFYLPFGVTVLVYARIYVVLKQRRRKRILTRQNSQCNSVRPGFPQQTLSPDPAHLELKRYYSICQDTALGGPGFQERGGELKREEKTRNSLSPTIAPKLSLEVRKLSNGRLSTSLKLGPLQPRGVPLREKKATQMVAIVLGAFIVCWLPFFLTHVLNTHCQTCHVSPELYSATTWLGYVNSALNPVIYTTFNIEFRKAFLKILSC
D2 ag-3 = qHTS of D3 Dopamine Receptor Agonist: D2 Dopamine Receptor B-arrestin Agonist Counterscreen; shares compounds with D2 ag-2; hit rate 5.9% among 2,300; DiscoveRx PathHunter D2 beta-arrestin, luminescence, 90 min; response scale: percent relative to full dopamine signal; Potency, µM (highest dose often 76.9 µM), for the others: at the top dose activation, usual class: activators; note: potency is the fitted concentration of half-maximal effect; % of control where 0% means no effect; nearly all actives have a fitted effect of over 70% in size
Starred values were filed as active, the others as inactive; ? = inconclusive; . = no result shown; ! = not active in a repeat. This is a sample that favours compounds with a hit; in the whole collection about 2.5% have one here. Unless noted, calls come from the whole dose curve; as a rule, active = well fitted curve in the direction sought with a large enough effect; inconclusive = small, poorly fitted or top-dose-only effect, or another doubt; inactive = no such curve, though single readings can be large; an effect the other way counts as inactive or inconclusive.

SMILES | D2 ag-1 | D2 ag-2 | D2 PAM-1 | D2 antagonist | D2 PAM-2 | Anesthetic bind | D3 arrestin ag | D2 ag-3
CCOC(=O)N1CCC(NCCNC(=O)c2cccs2)CC1 | 8 | 6 | . | 6 | -26 | 22% | -9% | 11%
CC(C)(O)[C@@H]1CC(=O)[C@]2(C)[C@H](CC[C@@]3(C)[C@H](c4ccoc4)OC(=O)[C@H]4O[C@]432)[C@@]1(C)/C=C\C(=O)O | -1 | -1 | -2 | 5 | -5 | . | . | .
O=C(Nc1ccc(F)cc1)c1ccc2ncsc2c1 | 6 | 0 | -6 | 18 | -3 | -2% | . | .
CCCCCCCCC(NC(=O)c1ccc(C#N)cc1)C(=O)NCCC (stereo unspecified) | -3 | 0 | -1 | 0 | -4 | . | -13% | -2%
Cc1nn(C)c(C)c1/C=C(/C(=O)C(C)C)n1cncn1 | -2 | 4 | -6 | 10 | -12 | -7% | -7% | -5%
O=C(NCCN1CCN(c2ccccc2Cl)CC1)Nc1ccccc1 | 6 | 67* | -24 | 52* | -9 | -11% | 17% | 10%
NC(=O)c1nsc(C(=O)N(c2ccccc2)C(C(=O)NCc2ccc(F)cc2)c2ccc(O)cc2)c1N (stereo unspecified) | 4 | 6 | 5 | 57* | 23 | 2% | 2% | -1%
COc1ccc(OC)c(CNC(=O)C2CCCN(C(=O)N(C)C)C2)c1 (stereo unspecified) | 0 | 0 | -12 | -9 | -6 | -8% | . | .
CCCCOc1ccc(-c2nnn(CC(=O)c3c[nH]c4ccccc34)n2)cc1 | 4 | 56* | -3 | 10 | 11 | -6% | 3% | -3%
CN(NC1OC(=O)c2ccccc21)c1ncc(Cl)cc1C(F)(F)F (stereo unspecified) | 2 | -1 | 0 | -8 | 0 | 2% | . | .
CC1(C)CCc2cc(CN3CCN(c4ccccn4)CC3)ccc2O1 | 13 | 77* | -21 | 85* | 4 | -8% | 16% | ?
Cc1ccc(S(=O)(=O)NCC(c2ccc3c(c2)OCO3)N2CCN(c3ccccc3)CC2)cc1 (stereo unspecified) | ? | 64* | -27 | 67* | 9 | . | 20% | ?
O=C1OCCC1Sc1nnc(-c2ccc3c(c2)OCO3)n1-c1ccccc1 (stereo unspecified) | -5 | 0 | 2 | -2 | -15 | -13% | . | .
CCc1ccc(OCc2nnc(SCC(=O)NCC3CCCO3)n2C)cc1 (stereo unspecified) | -1 | . | -7 | . | 4 | 3% | . | .
CCC(=O)N1CCc2cc(S(=O)(=O)CCC(=O)Nc3ccc(C)cn3)ccc21 | 3 | 57* | -20 | 64* | 0 | -4% | 6% | 19%
Cc1oc(-c2ccc(Cl)cc2)nc1CS(=O)CC(=O)NCc1cccs1 (stereo unspecified) | -5 | . | . | . | -5 | -17% | . | .
COc1ccc(-n2c(Cc3cccn3C)nnc2SCC(=O)Nc2ccc(C)cc2C)cc1 | 0 | -1 | -5 | 4 | 4 | ? | . | .
C=CCNCc1cccn1-c1ccccc1 | 2 | 3 | -5 | -8 | -9 | -15% | -9% | 0%
N#Cc1ccc2c(c1)nnn2-c1ccccc1 | 1 | . | . | . | 3 | . | . | .
CCN(CC)S(=O)(=O)c1cc(NC(=O)CN2CCN(c3ccccn3)CC2)ccc1C | 4 | -9 | 10 | -2 | -21 | -13% | . | .

Compound activity as filed in PubChem.
